40 molecules from PubChem BioAssay (Tox21) can be followed below.

Inconclusive results are not listed. Entries that show only a call come without a potency. More than one record can exist for a structure, and the calls need not agree. The source made the active and inactive calls. Calls come from the whole dose curve; as a rule, active = well fitted cell-killing curve with a large enough effect in the repeat runs; inconclusive = weak or mixed curves, or effect the other way; inactive = flat fitted curve, though single readings scatter.
Potency is the fitted concentration of half-maximal effect.

The nature of this test: qHTS assay to identify small molecule agonists of the TGF-beta/Smad signaling pathway - cell viability counter screen (AID 1346829). For activity change, negative = cytotoxicity: top concentration of the series differs between compounds. Note: nearly all actives have a fitted effect of over 45% in size. To be noted: SBE-bla HEK293T viability, CellTiter-Glo luminescence, 5 h; series mostly up to 76.8 µM. An excerpt:
National Center for Advancing Translational Sciences [NCATS]
NIH Chemical Genomics Center [NCGC]
U.S. Environmental Protection Agency [EPA]
National Institutes of Environmental Health Sciences [NIEHS]
National Toxicology Program [NTP]
U.S. Food and Drug Administration [FDA]
Transforming growth factor beta (TGF-beta) superfamily consists of a large number of structurally related dimeric proteins that act as hormones or local mediators in regulating a wide range of biological functions. This superfamily includes TGF-betas themselves, the bone morphogenetic proteins (BMPs) and the activins. These ligands induce oligomerization of serine/threonine receptor kinases and phosphorylate the cytoplasmic signaling molecules of Smad protein family. CellSensor SBE-bla HEK 293T cell line (Life Technologies, Carlsbad, CA), responsive to TGF-beta was used to screen Tox21 10K compound library for identification of agonists/antagonists of the Smad signaling pathway. This cell line contains a beta-lactamase reporter gene under control of the Smad binding element (SBE) stably integrated into HEK 293T cells. Also cytotoxicity of the compounds was tested in parallel by measuring the cell viability using CellTiter-Glo assay system in the same wells.
Tox21 Assay Protocol Summary:
SBE-bla HEK 293T cells were dispensed at 4,000/well in 6 uL of assay medium into black wall/clear-bottom 1536-well plates using a Multidrop Combi (ThermoFisher Scientific, Waltham, MA) dispenser. After the assay plates were incubated at 37 C and 5% CO2 for an overnight, 23 nL of compounds dissolved in DMSO, positive controls or DMSO only was transferred to the assay plate by a Pintool station (Kalypsys, San Diego, CA). The assay plates were incubated at 37 C and 5% CO2 for 5 hr. One uL of LiveBLAzer B/G FRET substrate (Life Technologies) was added using a Flying Reagent Dispenser (FRD, Aurora Discovery, San Diego, CA) and the plates were incubated at room temperature for 2 hr. Fluorescence intensity (405 nm excitation, 460 nm and 530 nm emissions) was measured using an Envision plate reader (PerkinElmer, Shelton, CT). For cytotoxicity read, 4 uL of CellTiter-Glo reagent (Promega Corporation, Madison, WI) was added to each well of the assay plates using FRD. After 30min incubation at room temperature, the luminescence intensity was measured using ViewLux plate reader (PerkinElmer).
In the case of `NCCCC(O)(P(=O)(O)O)P(=O)(O)O`, the Potency entry is “inactive”.
Still for that read-out and setting: the result for `COC(=O)CC#N` reads “inactive”.
In the case of `CCC(C)(C)c1cc(O)c(C(C)(C)CC)cc1O`, the Potency result is “inactive”.
The same measure, in the same setting: the result for `CCCCN(C)C` reads “inactive”; that for `CC(C)=C1CC[C@@H](C)CC1=O`, “inactive”.
Regarding `CCCCCCCOC(=O)c1ccccc1C(=O)OCCCCCCC`, the Potency entry is “inactive”.
With `O=S(=O)(O)c1cc(S(=O)(=O)O)c2ccc3c(S(=O)(=O)O)cc(S(=O)(=O)O)c4ccc1c2c43`, the activity change, negative = cytotoxicity is 10.3% [at 15.8 µM] (inactive).
In the case of `CC(=O)Oc1ccc(C2(c3ccc(OC(C)=O)cc3)C(=O)Nc3ccccc32)cc1`, the Potency result was “inactive”.
Still for that read-out and setting: the result for `CCc1ccc(C)nc1` reads “inactive”; that for `CCNc1nc(NC(C)CC)nc(OC)n1` (stereo not given), “inactive”.
On the same count and under the same terms, under `CCOC(=O)N1CCC(=C2c3ccc(Cl)cc3CCc3cccnc32)CC1` stands “inactive”.
On the same count and under the same terms, the result for `CCCCCCCOC(=O)c1ccc(O)cc1` reads “inactive”.
Regarding `C=CC(=C)CCC=C(C)C`, the Potency entry was “inactive”.
Regarding `C[Si](C)O[Si](C)C`, the Potency entry was “inactive”.
For the molecule `SCCCCCCCCS`, the Potency entry is “inactive”.
Same read-out and setting: the result for `CO[Si](CCC1CCC2OC2C1)(OC)OC` (stereo not given) reads “inactive”.
In the case of `CCCC(O)C(O)CO` (stereo not given), the Potency entry is “inactive”.
Still for that read-out and setting: under `CCCN(CCc1cccs1)[C@H]1CCc2c(O)cccc2C1` stands “inactive”.
As for `Cc1cccc(Br)c1`, the Potency entry was “inactive”.
As to `c1cc2c3c(c1)ccc1cccc(c13)C2`, the Potency result is “inactive”.
`CC(C)=CCCC(C)O` (stereo not given): the Potency entry was “inactive”.
Still for that read-out and setting: under `C[C@@H]1CC[C@H]2C(C)(C)[C@H]3C[C@@]12CC[C@@]3(C)O` stands “inactive”; under `CCC1(c2cnc[nH]2)Cc2ccccc2C1`, “inactive”; under `CCCCCCCCCCCCOC(=O)c1cc(O)c(O)c(O)c1`, 61.4 µM (active) and inactive.
The same measure, in the same setting: the result for `COc1ccc2sc(C(=O)Nc3nnn[nH]3)c(OC(C)C)c2c1` reads “inactive”; that for `CC(O)C#CC(C)O` (stereo not given), “inactive”; that for `CN(C)CCN1CCOCC1`, “inactive”.
The same measure, in the same setting: the result for `OCCCS` reads “inactive”.
Turning to `CCOC(=O)[C@@](C)(N)Cc1ccc(O)c(O)c1`, the Potency entry was “inactive”.
Same read-out and setting: the result for `COc1cccc(O)c1` reads “inactive”; that for `COc1cccc(OC)c1O`, “inactive”.
Same read-out and setting: under `Cc1cc(Nc2ccc(O)cc2)ccc1N` stands “inactive”; under `CNC(=O)c1cc(Oc2ccc(NC(=O)Nc3ccc(Cl)c(C(F)(F)F)c3)cc2)ccn1`, “inactive”.
Turning to `C=C/C=C/C=C/CCCCC`, the activity change, negative = cytotoxicity is -1.35% [at 15.8 µM] (inactive).
As for `CC(C)CCOCCC(C)C`, the Potency result was “inactive”.
For the molecule `Cc1nc(Nc2ncc(C(=O)Nc3c(C)cccc3Cl)s2)cc(N2CCN(CCO)CC2)n1`, the Potency result was “inactive”.
Still for that read-out and setting: the result for `CC1=C(/C=C/C(C)=C/C=C/C(C)=C/C(=O)Nc2ccc(O)cc2)C(C)(C)CCC1` reads “inactive”; that for `CC(C)(c1cc(Br)c(OCCO)c(Br)c1)c1cc(Br)c(OCCO)c(Br)c1`, “inactive”; that for `COc1cc(C(=O)NS(=O)(=O)c2ccccc2C)ccc1Cc1cn(C)c2ccc(NC(=O)OC3CCCC3)cc12`, “inactive”.
Turning to `O=c1cccc[nH]1`, the Potency result was “inactive”.
